The list is not random: actives were taken first. Their share in the collection is about 2.1%.
rRNA inh HTS = selective bacterial rRNA inhibition in E. coli. E. coli WT GFP vs humanized-ribosome RFP mutants, fluorescence, 24 h; active compounds read low; DMSO median 0, no signal -100. GFP signal change (wild-type ribosome), % (concentration not given with the values). actives 1.6% (n = 350,000). AID 720706;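 active = significant combined selectivity score with lowered wild-type GFP, culture density cut under 30%, mutant RFP and density less affected; inactive = any of these conditions unmet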
ERAP1 HTS inh = inhibitors of human ERAP1 aminopeptidase. AID 652197. inhibition, % at 10.7 µM. recombinant ERAP1, Leu-AMC fluorescence, 60 min. actives 0.15% (n = 340,000);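 active = mean replicate inhibition of at least 30%, or all replicates individually reaching that 30% level; inactive = mean below 30% and not every replicate reaching it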
Target sequence (Q9NZ08 whole entry, looked up): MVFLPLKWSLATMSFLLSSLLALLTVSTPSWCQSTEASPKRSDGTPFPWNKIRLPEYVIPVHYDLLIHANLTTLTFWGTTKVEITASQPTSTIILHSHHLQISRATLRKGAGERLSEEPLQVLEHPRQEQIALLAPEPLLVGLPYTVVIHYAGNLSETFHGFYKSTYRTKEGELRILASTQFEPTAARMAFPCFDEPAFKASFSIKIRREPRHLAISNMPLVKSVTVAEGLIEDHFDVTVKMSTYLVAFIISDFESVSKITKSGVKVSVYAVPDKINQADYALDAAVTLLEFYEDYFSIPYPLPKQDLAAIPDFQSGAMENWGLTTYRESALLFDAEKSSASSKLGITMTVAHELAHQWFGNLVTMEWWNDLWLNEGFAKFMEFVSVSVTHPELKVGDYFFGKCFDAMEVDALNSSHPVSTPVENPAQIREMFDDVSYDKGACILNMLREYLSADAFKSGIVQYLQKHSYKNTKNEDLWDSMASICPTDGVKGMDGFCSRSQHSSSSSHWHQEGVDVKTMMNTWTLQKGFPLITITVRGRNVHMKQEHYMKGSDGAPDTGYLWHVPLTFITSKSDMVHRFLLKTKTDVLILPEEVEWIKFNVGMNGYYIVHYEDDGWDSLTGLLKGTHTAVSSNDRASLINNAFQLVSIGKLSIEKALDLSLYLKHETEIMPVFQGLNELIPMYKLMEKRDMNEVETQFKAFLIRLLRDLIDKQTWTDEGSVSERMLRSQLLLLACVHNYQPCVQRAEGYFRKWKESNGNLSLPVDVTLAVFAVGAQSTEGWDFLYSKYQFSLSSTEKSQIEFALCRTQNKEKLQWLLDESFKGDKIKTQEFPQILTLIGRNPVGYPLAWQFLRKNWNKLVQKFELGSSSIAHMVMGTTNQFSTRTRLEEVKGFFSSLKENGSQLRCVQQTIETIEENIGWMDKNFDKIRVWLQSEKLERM
ARNT-TACC3 inh = disrupts binding between human ARNT and TACC3; Q9Y6A5; AlphaScreen His-ARNT PAS-B/GST-TACC3 binding, luminescence; TACC3 fragment carries E629A point mutation; inhibition, % at 9.99 µM; actives 0.66% (n = 390,000); AID 623870;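 active = mean inhibition of replicates at least 50% and at least half of replicates each reaching 50%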
PvdQ inh = blocks Pseudomonas aeruginosa PvdQ acylase activity. purified PvdQ acylase, fluorescence plate reader. inhibition, % at 10 µM. actives 0.063% (n = 340,000). AID 488965; in the data active = inhibition above about 30%, passing the limit was not always enough
F508del corr = CFTR F508del correction in bronchial cells. CFBE cells, YFP halide quenching; stimulated with forskolin plus potentiator P3; % fluorescence drop versus neutral controls. activity (quench increase), % at 7.58 µM. actives 0.36% (n = 350,000). AID 720511;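 active = mean added fluorescence quench of at least 8% versus neutral control, with both replicates also reaching 8%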;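 note: cells transiently co-express mutant CFTR-F508del with the halide-sensitive YFP; corrector assay measuring rescue of mutant channel to the surface after 24 h compound exposure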
ARNT Alpha ctr = interferes with AlphaScreen signal, flagging false ARNT-TACC3 hits | AID 651705 | His-ARNT PASB-GST AlphaScreen artifact counter-screen, luminescence | AC50, µM (top dose mostly 68 µM) | actives 50% (n = 1,200) | shares compounds with ARNT-TACC3 inh;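 active = every separate test run was called active for a drop in luminescence, with AC50 within twice the top valid dose, actives reach about 71 µM in these data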
Hits are given with their value; n = inactive; x = not tested or not shown; + = active, no number.

SMILES	rRNA inh HTS	ERAP1 HTS inh	ARNT-TACC3 inh	PvdQ inh	F508del corr	ARNT Alpha ctr
NNC(=O)c1ccc(-c2ccccc2F)cc1	x	n	n	n	n	x
O=C(Nc1cccc(Cl)c1)N[C@@H]1CC[C@@H](CCNC(=O)C2CCCCC2)O[C@H]1CO	n	n	n	x	n	x
Cn1cnc(S(=O)(=O)N2CCCCN3[C@@H](CO)[C@H](c4ccc(C5=CCCC5)cc4)[C@@H]3C2)c1	x	n	x	x	n	x
Cc1ccc(S(=O)(=O)CCC(=O)Nc2nc(-c3ccccn3)cs2)cc1	n	n	80	n	n	71µM
CCN(CC)C1=CC(=[N+]2CCCC2)CC(C)(C)C1	x	x	n	n	x	x
C[C@@H]1CN([C@@H](C)CO)C(=O)Cc2cc(NC(=O)CCN3CCOCC3)ccc2O[C@H]1CN(C)C(=O)NC1CCCCC1	n	n	n	x	n	x
Cc1ccc(C(=O)CCC(=O)OCc2nnc(-c3ccccc3)o2)cc1	n	n	n	n	n	x
Cc1[nH]cnc1CN1CCc2c(c3ccccc3n2C)C1=O	n	n	27.9	n	n	n
Oc1ccc(CN2CCN(Cc3ccccc3)CC2)c2cccnc12	x	x	65.4	n	x	6.05µM
CN(C)CCCNC(=O)c1ccc(-c2cc(O)c3ncccc3c2)cc1	n	n	59.7	n	n	13.8µM
COc1cc(/C=N/NC(=O)c2ccccc2)ccc1O	n	n	n	n	n	x
O=C(CCN1CCCCC1)N[C@@H]1CC[C@H](CC(=O)N2CCC(Cc3ccccc3)CC2)O[C@@H]1CO	n	n	n	x	n	x
Oc1cc(-c2ccncc2)cc2cccnc12	n	n	67.2	n	n	11.7µM
CC(=O)OC(C[N+]1(C)CCCCCC1)c1ccccc1 (stereo not given)	n	n	n	n	n	x
O=C(CSc1ccc(-c2ccccn2)nn1)N1CCCc2ccccc21	n	n	59.3	n	n	29.6µM
COc1cccc(S(=O)(=O)Nc2ccc3c(c2)[C@H]2C[C@@H](CC(=O)N4CCCCC4)O[C@@H](CO)[C@H]2O3)c1	n	n	n	x	n	x
CC(=O)N(C)C1=C(O)c2ccccc2C(=O)C1=O	x	x	11	n	x	n
O=[N+]([O-])c1cccc(/C=N/Nc2nc(NCc3ccccc3)nc(N3CCOCC3)n2)c1O	n	n	59	n	n	14µM
CC1CC(C)CN(S(=O)(=O)N2CCCC(C(=O)NCc3ccccc3Cl)C2)C1 (stereo not given)	n	n	n	n	n	x
Cc1[nH]c(=O)[nH]c(=O)c1/C=N/NC(=O)[C@H](C)NC(=O)OC(C)(C)C	x	x	54.5	n	x	n
CN(C)c1ccc2c(c1)[C@@H]1C[C@@H](CC(=O)N3CCOCC3)O[C@@H](CO)[C@@H]1O2	n	n	70	x	n	n
O=C(Nc1nc(-c2ccccn2)cs1)c1cc(Cl)ccc1[N+](=O)[O-]	n	n	58	n	n	18µM
Cc1ccc(S(=O)(=O)Nc2cccc3c2O[C@@H](CN(C)Cc2ccccc2)[C@@H](C)CN([C@@H](C)CO)C3=O)cc1	n	n	n	x	n	x
COc1cccc(CNC(=O)COC(=O)c2ccc(C(=O)c3ccccc3)cc2)c1	n	n	55.2	n	n	n
O=C(N[C@H]1CC[C@H](CCn2cc(-c3ccccn3)nn2)O[C@@H]1CO)c1ccccc1	n	n	74.3	x	n	34.2µM
SMILES	rRNA inh HTS	ERAP1 HTS inh	ARNT-TACC3 inh	PvdQ inh	F508del corr	ARNT Alpha ctr
Cc1ccc(S(=O)(=O)N2CCOCC2)cc1NC(=O)CNCc1ccccn1	n	n	65.2	n	n	49.7µM
CCOc1ccc(NC(=O)C2C(C(=O)O)C3(Cl)C(Cl)=C(Cl)C2(Cl)C3(Cl)Cl)cc1 (stereo not given)	n	n	n	n	n	x
CCCC#Cc1ccc2c(c1)O[C@@H](CN(C)Cc1ccncc1)[C@@H](C)CN([C@@H](C)CO)S2(=O)=O	n	n	n	x	n	x
O=C(NCCCN1CCOCC1)c1cc(-c2ccc(O)cc2)on1	n	n	n	n	n	x
Cc1csc(NC(=O)CSc2ccc(-c3ccccn3)nn2)n1	n	n	60.7	n	n	16.1µM
COc1ccc(CCNC(=O)CSc2nnc3ccc(-c4ccccn4)nn23)cc1	n	n	48	n	n	68µM
COC(=O)c1ccc(NC(=O)CSc2ccc(-c3ccccn3)nn2)cc1	n	n	59.7	n	n	n
O=C(CSc1nnc(-c2ccccn2)o1)Nc1ccccc1Cl	n	n	75.3	n	n	n
Oc1c(Cl)cc(CN2CCOCC2)c2cccnc12	n	n	71	n	27	7.3µM
CCc1nc2ccccc2c(C(=O)OCC(=O)NC2CC2)c1C	n	n	n	n	n	x
O=C(NCC[C@@H]1CC[C@@H](NC(=O)C2CCCCC2)[C@@H](CO)O1)Nc1ccc(Cl)cc1	n	n	n	x	n	x
O=C(COc1ccc([N+](=O)[O-])cc1)Nc1nc(-c2ccccn2)cs1	n	n	63	n	n	48µM
O=C(O)c1cc(Br)ccn1	n	n	n	n	n	x
Cc1nc(Nc2ccccc2Cl)sc1C(=O)Nc1ccccc1	n	n	n	n	x	x
CO[C@@H]1CN(C)C(=O)c2ccc(NC(=O)CC(F)(F)F)cc2OC[C@H](C)NC[C@H]1C	n	n	x	x	n	x
CCc1ccc(N2Cc3ccccc3C2)cc1	n	n	n	n	n	x
Cc1ccc(/C=N/Nc2ccc3ccccc3n2)o1	n	n	n	n	n	x
COCCC(=O)N1CCc2c([nH]c3ccccc23)C1C(C)(C)C (stereo not given)	n	n	n	n	n	x
O=C(NCCCN1CCOCC1)c1cc(-c2ccccc2)on1	n	n	n	n	n	n
C/C=C/c1cnc2c(c1)C(=O)N([C@@H](C)CO)C[C@H](C)[C@@H](CN(C)CC1CCOCC1)O2	n	n	n	x	n	x
Cc1ccc2ccc3cccnc3c2n1	n	n	74	n	n	51µM
C[C@@H]1CN([C@H](C)CO)C(=O)c2cccc(NC(=O)c3ccncc3)c2O[C@@H]1CN(C)Cc1ccc(-c2ccccc2)cc1	n	n	+	x	n	n
O=C(Nc1nc(-c2ccccn2)cs1)C1COc2ccccc2O1 (stereo not given)	n	n	71	n	n	29µM
CCNC(=O)C[C@@H]1CC[C@H]2[C@H](COc3ccc(NS(=O)(=O)c4ccccc4C)cc3C(=O)N2C)O1	n	n	n	x	n	x
c1ccc(CSc2ccc(-c3ccccn3)nn2)nc1	n	n	63.6	n	n	9.05µM
C[C@H](CO)N1C[C@H](C)[C@@H](CN(C)C(=O)NC2CCCCC2)Oc2c(NC(=O)C3CCOCC3)cccc2C1=O	n	n	n	x	n	x
c1ccc(-c2cn(C[C@H]3CC[C@H](Cn4cc(-c5ccccn5)nn4)O3)nn2)nc1	n	n	72.0	n	n	7.78µM
